Measured values from PubChem BioAssay AID686978 (National Center for Advancing Translational Sciences (NCATS), 2013).
Among all 420,000 compounds or so, about 64,000 (15%) were called active. Roughly 27% stayed inconclusive and do not appear here. Calls come from the whole dose curve; as a rule, active = well fitted inhibition curve with a large enough effect; inconclusive = small, poorly fitted or top-dose-only effect; inactive = flat fitted curve, though single readings scatter. The list is a sample of the results. Entries that show only a call come without a potency. Peptide text beside a SMILES is read from it.

experiment: qHTS for Inhibitors of human tyrosyl-DNA phosphodiesterase 1 (TDP1): qHTS in cells in absence of CPT; conditions: DT40 Tdp1-/- hTDP1 cells, no CPT, ATP luminescence, 48 h; activity change, negative = growth inhibition: at 46.2 µM (top of the series); note: nearly all actives have a fitted effect of over 55% in size
Procedure, shortened: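 Compound effects on proliferation are scored in DT40 Tdp1-/-;hTDP1 cells in the absence of CPT. ATP levels (CellTiter-Glo luminescence) are recorded after a ≥48 hr, 37 °C incubation.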
Potency is the fitted concentration of half-maximal effect.

| Structure (SMILES) | Potency |
| --- | --- |
| C=C(C)Cn1c(N2CCCC2)nc2c1c(=O)[nH]c(=O)n2C | inactive |
| OCC1(CCOc2ccccc2)CCN(Cc2cn[nH]c2-c2ccccc2)CC1 | inactive |
| CCOc1ccc2[nH]c(C(=O)N/N=C/c3cccc(OC)c3OC)cc2c1 | 16.4 µM (active) |
| Cc1ccc(Cl)cc1NC(=O)CSc1nccn1C | inactive |
| CS(=O)(=O)N(CC(=O)N1CCN(Cc2ccccc2)CC1)c1ccc2c(c1)OCCO2 | inactive |
| CCN(C(=O)COC(=O)CCC(=O)c1cccs1)C1CCCCC1 | inactive |
| O=C(NCc1ccccc1)C1=C[C@@H](C2CCCCC2)C[C@@H](OCc2ccc(CO)cc2)O1 | 16.4 µM (active) |
| CC[C@H]1OC(=O)[C@H](C)[C@@H](O[C@H]2C[C@@](C)(OC)[C@@H](O)[C@H](C)O2)[C@H](C)[C@@H](O[C@@H]2O[C@H](C)C[C@H](N(C)C)[C@H]2O)[C@](C)(O)C[C@@H](C)[C@@H]2N[C@@H](COCCOC)O[C@H]([C@H]2C)[C@]1(C)O | inactive |
| O=C(Oc1ccc2c(c1)CCC2)N1CCOCC1 | inactive |
| O=C(NCCS(=O)(=O)c1ccc(Br)cc1)c1ccccc1Cl | inactive |
| COCCOC(=O)C1=C(C)Nc2nc(C)nn2C1c1ccccc1 (stereo not given) | inactive |
| Cc1cc(Cl)c(S(=O)(=O)NCC2CCCO2)cc1OCC(N)=O (stereo not given) | inactive |
| C=CCNC(=S)NNc1ncnc2sc3c(c12)CC(C)(C)OC3 | 5.17 µM (active) |
| COc1ccc(N2CCN(S(=O)(=O)c3ccc4c(c3)N(C(C)=O)CCO4)CC2)cc1 | inactive |
| O=C(Nc1ccc2c(c1)nc1n2CCCCC1)c1cc(S(=O)(=O)N2CCOCC2)ccc1Cl | 14.6 µM (active) |
| Cc1cc(NC(=O)CSC2=NS(=O)(=O)c3cc(Cl)ccc3N2)no1 | inactive |
| CCCOc1ccccc1-c1nc(SCCC(=O)O)n[nH]1 | inactive |
| CCNC(=O)COC(=O)/C=C/c1c(C)nn(Cc2cccc(OC)c2)c1Cl | inactive |
| CCOC(=O)Cn1c2c(c(-c3ccccc3OC)cc1=O)CCCC2 | inactive |
| CCN(CC)C(=O)CSc1nc2ccccc2n1CC(=O)N1CCN(c2ccccc2OC)CC1 | inactive |
| CN(C)S(=O)(=O)c1ccc(N2CCCC2)c(C(=O)Nc2cccc(F)c2)c1 | inactive |
| Cc1ccc(-n2ncc(C(=O)NC3CC3)c2C2CCN(C(=O)OC(C)(C)C)CC2)c(C)c1 | inactive |
| O=c1onc(-c2c(F)cccc2F)n1-c1ccccc1Cl | inactive |
| CC(C)(C)NC(=O)Cn1c(SCC(=O)Nc2nccs2)nc2ccccc21 | inactive |
| CCOc1ccc(OCC)c(NS(=O)(=O)c2ccc3[nH]c(=O)ccc3c2)c1 | inactive |

| Structure (SMILES) | Potency |
| --- | --- |
| CS(=O)(=O)N1CCN(CC(=O)NC2CCCC2)CC1 | inactive |
| O=C(CNC(=O)c1cccnc1)N/N=C/c1cccnc1 | inactive |
| COc1ccccc1N1CCN(C(=O)c2cc(=O)c3cc(C)cc(C)c3o2)CC1 | 0.0082 µM (active) |
| N#CC1=C(N)N(c2ccc(F)cc2)C(=O)C1 | inactive |
| CSCC(NS(=O)(=O)c1ccc(C)cc1)C(=O)O (stereo not given) | inactive |
| CCc1nnc(NC(=O)C2CCCN2S(=O)(=O)c2ccccc2)s1 (stereo not given) | inactive |
| CC[C@H](C)CCCCC(=O)N[C@@H](CCN)C(=O)N[C@H](C(=O)N[C@@H](CCN)C(=O)N[C@H]1CCNC(=O)[C@@H]([C@H](C)O)NC(=O)[C@H](CCN)NC(=O)[C@H](CCN)NC(=O)[C@H](CC(C)C)NC(=O)[C@@H](CC(C)C)NC(=O)[C@H](CCN)NC1=O)[C@@H](C)O (HELM PEPTIDE1{[CC[C@H](C)CCCCC(=O)[*:2]].[Dab].T.[Dab].[Dab].[Dab].[dL].L.[Dab].[Dab].[dT]}$PEPTIDE1,PEPTIDE1,5:R3-11:R2$$$V2.0) | inactive |
| Cc1ccc(Oc2ccc3c(c2)C(=O)N(c2cccc4cccnc24)C3=O)cc1 | inactive |
| COc1cc(OC)c(C(=O)N2CCCC2)cc1OC | inactive |
| O=C(COC(=O)c1ccc[nH]c1=O)Nc1ccc2c(c1)OC(F)(F)O2 | inactive |
| CC1(C(=O)NS(=O)(=O)c2cccc(F)c2)CCN1C(=O)Cc1ccc(Cl)cc1Cl (stereo not given) | inactive |
| CC(=O)N/C(=C\c1ccccc1)C(=O)OC(C)C(=O)N(C)c1ccccc1 (stereo not given) | inactive |
| CCC(C)[C@H](NC(=O)N1c2ccccc2NC(=O)[C@@H]1C(C)C)C(=O)N[C@@H](Cc1ccccc1)C(=O)O (stereo not given in full) | inactive |
| O=C(CSCc1ccc([N+](=O)[O-])cc1)NCCSCc1ccccc1 | inactive |
| N#CCCN(C(=O)COC(=O)C1CCN(c2ccc(C(F)(F)F)cn2)CC1)c1ccc(F)cc1 | inactive |
| C[C@H]1CN([C@@H](C)CO)S(=O)(=O)c2ccc(-c3cccc(F)c3)cc2O[C@@H]1CN(C)C | inactive |
| CCCC(=O)N=c1sc2cccc(F)c2n1C | inactive |
| COCCN(Cc1cc2cc3c(cc2nc1Cl)OCO3)C(=O)c1cccc(C)c1 | 16.4 µM (active) |
| COC(=O)[C@]12CCCCC=C1N(Cc1ccco1)C(=O)[C@H](CC(=O)NCCCCc1ccccc1)C2 | 16.4 µM (active) |
| COc1ccc(NS(=O)(=O)c2ccc(N3CCN(CCO)CC3)c([N+](=O)[O-])c2)cc1 | 3.66 µM (active) |
| Cc1oc(CC(C)C)c(CN2CCCC2)c1C(=O)O | inactive |
| Cc1ccc2c(Cl)c(C(=O)Nc3nn[nH]n3)sc2c1 | inactive |
| Cc1ccc(-c2nnc(SC(C)C#N)n2N)cc1 (stereo not given) | inactive |
| COc1ccc(CNC(=O)COC(=O)C(CCSC)N2C(=O)c3ccccc3C2=O)cc1 (stereo not given) | inactive |
| COc1cccc(N(CC(=O)NC2CCCC2)C(=O)CCCC(=O)Nc2ccccn2)c1 | inactive |

| Structure (SMILES) | Potency |
| --- | --- |
| O=C(CN1C(=O)COc2ccccc21)Nc1ccc(F)cc1 | inactive |
| CCOC(=O)C1=C(C)NC(=S)NC1c1cccs1 (stereo not given) | inactive |
| O=C(/C=C/c1ccco1)NC(=S)N1CCCCC1 | inactive |
| Cc1ccc(O)c(NC(=O)CCS(=O)(=O)c2nc(-c3ccc4c(c3)OCO4)cc(C(F)(F)F)n2)c1 | 11.6 µM (active) |
| Cc1ccc(C(=O)NCC(c2cccs2)N(C)C)cc1S(=O)(=O)N1CCOCC1 (stereo not given) | inactive |
| O=C(CCl)Nc1ccc(Sc2ccc(NC(=O)CCl)cc2)cc1 | 5.17 µM (active) |
| COc1ccc(CC(=O)N2N=C(C)CC2(O)C(F)(F)F)cc1 (stereo not given) | 3.26 µM (active) |
| COC(=O)Cn1c(=NC(=O)CSCC(=O)Nc2cc(C)on2)sc2ccccc21 | inactive |
| CO/N=C(\C(=O)N[C@@H]1C(=O)N2C(C(=O)O)=C(COC(C)=O)CS[C@H]12)c1csc(N)n1 (stereo in doubt) | inactive |
| CCOC(=O)c1ccccc1CN1C(=O)c2ccccc2S1(=O)=O | inactive |
| COc1ccc(/C=C2\SC(=S)N(CCC(=O)Nc3cccc(C(=O)O)c3)C2=O)cc1OC | inactive |
| CC1CCN(C(=O)c2ccc(S(=O)(=O)Cc3cc(F)ccc3F)c([N+](=O)[O-])c2)CC1 | 16.4 µM (active) |
| CC(=O)Nc1nc(C)c(Cc2ccccc2)c(=O)[nH]1 | inactive |
| c1ccc(C2c3[nH]c4ccccc4c3CCN2Cc2cccn2-c2cccnc2)nc1 (stereo not given) | 5.8 µM (active) |
| COc1ccc(CNC(=O)CSc2nc3ccccc3nc2Cc2ccccc2)cc1 | inactive |
| COc1ccc(S(=O)(=O)N2CCOCC2)cc1NC(=O)CC1CC2CCC1C2 (stereo not given) | inactive |
| CC(=O)Nc1ccc(Oc2ccc3c(c2)C(=O)NC3=O)cc1 | inactive |
| Cc1cc(F)ccc1S(=O)(=O)Nc1ccc(C(=O)N(C)Cc2ccco2)cc1 | inactive |
| O=C(CSc1nnc(Nc2ccccc2)s1)Nc1cccnc1Cl | inactive |
| CCOC(=O)c1c(C(C#N)C#N)cc(C)nc1C | inactive |
| COCCn1c(C)cc(C2=NNC(=Nc3ccc(F)cc3)SC2)c1C | 14.6 µM (active) |
| CC(OC(=O)c1ccc(NS(=O)(=O)c2ccc3[nH]c(=O)[nH]c3c2)cc1)C(=O)Nc1cccc(Cl)c1Cl (stereo not given) | inactive |
| CC(Oc1ccccc1)C(=O)Nc1c2c(nn1-c1ccccc1)CS(=O)C2 (stereo not given) | inactive |
| COC1[C@H](OC(N)=O)C(O)[C@H](Oc2ccc3c(O)c(NC(=O)c4ccc(O)c(CC=C(C)C)c4)c(=O)oc3c2C)OC1(C)C (stereo not given in full) | inactive |
| O=C(c1ccco1)N1CCN(C(=O)C2c3ccccc3Oc3ccccc32)CC1 | inactive |

| Structure (SMILES) | Potency |
| --- | --- |
| Cc1cc(C(=O)NC2CCCc3c2cnn3-c2cccc(C)c2C)c(C)o1 (stereo not given) | 8.2 µM (active) |
| CC(C)CN1CCC1(C)C(=O)Nc1ccc(OC(F)F)cc1 (stereo not given) | inactive |
| CCN(CC)C(=O)C(C)N1c2cccc3cccc(c23)S1(=O)=O (stereo not given) | 16.4 µM (active) |
| COc1ccc([C@H]2CC(=O)C=C(c3ccc(C)cc3)C2)cc1 | inactive |
| O=C(Nc1ccc2c(c1)OCCO2)c1cnccn1 | inactive |
| Cc1ccccc1CN1CCN(C(=O)c2cccc(F)c2)CC1 | inactive |
| OCCC1CN(Cc2ccccc2-c2ccco2)CCN1Cc1ccsc1 (stereo not given) | inactive |
| CC(=O)c1c(C)n([O-])c2ccccc2[n+]1=O | inactive |
| CCc1nnc(NC(=O)c2cccs2)s1 | inactive |
| O=C(NCCN1CCOCC1)c1cccc(S(=O)(=O)Nc2ccc(F)cc2)c1 | inactive |
| c1ccc(-n2nnnc2N2CCOCC2)cc1 | inactive |
| COc1ccccc1/C=C/C(=O)OCC(=O)NC1CCCCCC1 | inactive |
| COc1cc2c(cc1O)C(SC)=NC(C)(C)C2 | 29.1 µM (active) |
| CN(Cc1cccs1)C(=O)Cc1c[nH]c2ccccc12 | inactive |
| Oc1cc(O)c2c(c1)OC(c1ccc(O)c(O)c1)C(O)C2 (stereo not given) | inactive |
| Cc1cccc(-n2c(C)cc(/C=N\NC(=O)c3cccs3)c2C)c1 | 16.4 µM (active) |
| CCOc1ccc(NC(=O)N2CCN(CC)CC2)cc1 | inactive |
| Cc1occc1C(=O)Nc1cccc(Cn2cccn2)c1 | inactive |
| CC1(C)CC(=O)C(N=Nc2ccc(S(=O)(=O)N3CCCCCC3)cc2)=C(O)C1 | inactive |
| COCc1c(C(=O)OCC(=O)Nc2ccc(OC(F)F)cc2)oc2ccccc12 | inactive |
| O=C(Nc1ccc(S(=O)(=O)Nc2ncccn2)cc1)C12CC3CC(CC(C3)C1)C2 | inactive |
| Cc1ccc2c(NC(=O)C3CC3)cccc2n1 | inactive |
| CCCCC[C@H]1CN(C2CCCCC2)C(=O)[C@@H]1CC(=O)NCc1ccc(OC)cc1 | 10 µM (active) |
| COc1ccc(NC(=O)CN2C(=O)CSC2=O)cc1 | inactive |
| CC(OC(=O)c1ccc2ccccc2n1)C(=O)c1ccccc1 (stereo not given) | inactive |
